Measurements published in PubChem BioAssay (NCATS).
Records with an inconclusive call do not appear. Where a call stands in place of a potency, no number is given. Calls of active or inactive are those of the source. The call rests on the fitted dose curve; in most records, active means well fitted cell-killing curve with a large enough effect; inconclusive means small, poorly fitted or top-dose-only effect; inactive means flat fitted curve, though single readings scatter.

Assay: Cell Viability - LYMP2-010 (AID 981); further: nearly all actives have a fitted effect of over 55% in size
Details: LYMP2-010 lymphoblastoid cell viability, qHTS; series mostly up to 92.2 µM
From the text: NIH Chemical Genomics Center [NCGC]
NIH Molecular Libraries Screening Centers Network [MLSCN]
National Institutes of Environmental Health Sciences [NIEHS]
National Toxicology Program [NTP]
We have developed a 1536-well cell-based assay for quantitative high throughput screening (qHTS) against a number of cell lines to determine in vitro cytotoxicity of small molecules. This particular assay uses a human lymphoblastoid cell line (LYMP2-010) purchased from Coriell Institute for Medical Research.
NCGC Assay Protocol Summary:
The CellTiter-Glo luminescent cell viability assay (Promega) is a homogeneous method to measure the number of viable cells in culture. The end point readout of this assay is based on quantitation of intracellular ATP, an indicator of metabolic activity, using the luciferase reaction. Luciferase catalyzes the oxidation of beetle Luciferin to oxyluciferin and light in the presence of ATP. The luminescent signal is proportional to amount of ATP present.
Using the CellTiter-Glo luminescent cell viability assay, the amount of cellular ATP was measured in the lymphoblastoid cell line with complete culture medium following compound treatment for 24 hours. The assay was performed in opaque white Kalypsys 1536-well plates. In the screen, tetraoctylammonium bromide was used as positive control. Library compounds were measured for their ability to cause acute toxicity in the cell line, as reflected by a decrease in intracellular ATP levels, in a concentration-dependent manner. […] AC50 values were determined from concentration-response data modeled with the standard Hill equation.
qHTS protocol for CellTiter Glo lymphoblastoid cellular assay
[Step] [Parameter] [Value] [Description]
1. Reagent; 5 uL; 2500 lymphoblastoid cells/well
2. Time; 5 hr; 37 C incubation
4. Controls; 23 nL; Tetraoctylammonium bromide 6.4pM to 92 uM
5. Time; 24 hr; 37 C incubation
6. Reagent; 5 uL; CellTiter Glo reagent
7. Time; 30 min; Room Temperature
8. Detection; Luminescence; Viewlux plate reader
Keywords: cell viability, cytotoxicity, lymphoblastoid cell line, luminescence, NTPHTS, NTPHTS_NCGC, NIEHS, DSSTox, MLSMR, MLSCN, NIH Roadmap, qHTS, NCGC
Potency means the concentration at half of the fitted maximal effect.

Row | SMILES | Potency
1 | NC(=O)c1ncn([C@@H]2O[C@H](CO)[C@@H](O)[C@H]2O)n1 | inactive
2 | NCCNCCNCCNCCN | inactive
3 | O=C1c2c(O)cccc2Cc2cccc(O)c21 | inactive
4 | Cc1cc2nc3c(=O)[nH]c(=O)nc-3n(C[C@H](O)[C@H](O)[C@H](O)CO)c2cc1C | inactive
5 | CCCCOC(=O)c1ccc(O)cc1 | inactive
6 | C[C@]12C[C@H](O)[C@H]3[C@@H](CCC4=CC(=O)CC[C@@]43C)[C@@H]1CC[C@@H]2C(=O)CO | inactive
7 | CC12CCC(CC1)C(C)(C)O2 | inactive
8 | Cc1c(O)cccc1C(=O)N[C@@H](CSc1ccccc1)[C@H](O)CN1C[C@H]2CCCC[C@H]2C[C@H]1C(=O)NC(C)(C)C | 50.1 µM (active)
9 | COc1ccccc1O | inactive
10 | CCCCCCCCCCCCOS(=O)(=O)O | inactive
11 | [Cl][In]([Cl])[Cl] | inactive
12 | Nc1ccc(S(=O)(=O)Nc2nccs2)cc1 | inactive
13 | Oc1cccc(O)c1 | inactive
14 | Cc1cc(CC(=O)O)n(C)c1C(=O)c1ccc(Cl)cc1 | inactive
15 | NCCNCCNCCN | inactive
16 | CC1(C)[C@@H]2CC[C@@]1(C)C(=O)C2 | inactive
